Screening data deposited in PubChem by Sanford-Burnham Center for Chemical Genomics.
In the library only some 4% were active in any assay of this set; here they are far more common.
Peg3 promoter: Peg3 promoter activity inhibition | inhibition, % at 20 µM | HeLa PEG-Prom luciferase reporter, luminescence, overnight | 1.7% of 360,000 active;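 active = inhibition of at least 50% at 20 µM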
CF NFkB inh: inhibitors of cystic fibrosis induced NF-kB; AID 588850; 0.86% of 360,000 active; KKLEB NF-kB-GFP reporter, PAF-induced, GFP fluorescence overnight; inhibition, % at 5 µM;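 active = at least 50% inhibition at 5 µM, scaled per plate between neutral and stimulator controls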;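 also: PAF is a Pseudomonas aeruginosa culture filtrate used as stimulus; plate controls were PAF-stimulated DMSO wells for no effect and unstimulated DMSO wells for full effect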
TROY signal inh: blocks TROY-dependent signaling in reporter cells. Q293 LMP1-TROYcd NF-kB luciferase reporter, 4 h. inhibition, % at 10 µM. 0.98% of 360,000 active. AID 1347056;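 active = compounds whose plate-normalised and pattern-corrected inhibition of the luciferase reporter signal at the single screening dose is 50% or more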
HIF-2a block: HIF-2a inhibition; 786-0 RCC cells HIF-2a reporter, luciferase luminescence, overnight; inhibition, % at 18.8 µM; 0.72% of 360,000 active; AID 624352;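 active = inhibition of the luminescence signal of 40% or more relative to plate controls, in a single-dose primary screen at 18.75 µM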
TWEAK-Fn14 inh: blocks TWEAK-Fn14 interaction in a reporter cell assay. TWEAK-stimulated Fn14 reporter cells, luciferase luminescence, 8 h. inhibition, % at 10 µM. 2% of 360,000 active; in the data active = inhibition above about 50%
KKLEB tox: counter-screen for CF NF-kB inhibitors: cytotoxicity; KKLEB CF airway cells viability, ATPlite luminescence, overnight; active compounds read low; cells stimulated with P. aeruginosa culture filtrate; activity change (cytotoxicity), % at 5 µM; 0.36% of 360,000 active; AID 602141;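 active = corrected activity change at or below -50% at 5 µM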
CF NFkB inh conf: CF NF-kB inhibition confirmation, single concentration; shares compounds with CF NFkB inh; inhibition, % at 5 µM; 64% of 1,300 active; AID 602472; KKLEB CF airway cells, PAF-induced NF-kB-GFP fluorescence, overnight; in the data active = inhibition above about 40%;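 also: stimulus PAF is a Pseudomonas aeruginosa filtrate and not platelet activating factor; plate controls were DMSO wells with stimulus for no effect and unstimulated DMSO wells for full effect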
* marks the source's active call; other numbers are inactive results; . = no result given.

SMILES	Peg3 promoter	CF NFkB inh	TROY signal inh	HIF-2a block	TWEAK-Fn14 inh	KKLEB tox	CF NFkB inh conf
O=C(CCC1COc2ccccc2O1)Nc1ccc(Cl)cn1 (configuration not stated)	27	60*	-8	-159	3	-14	48*
CC(C)Cn1c(C(C)C)nc([N+](=O)[O-])c1S(=O)(=O)c1ccc(F)cc1	34	58*	12	37	50*	-36	5
CCc1ccc(-c2n[nH]nc2C2=CC(=O)C[C@H](c3ccc(F)cc3)C2)cc1	36	61*	42	5	33	1	40
Cc1ccc(-c2csc3ncnc(NCCN4CCOCC4)c23)cc1	27	58*	18	31	42	-23	47*
COc1ccc(C(=O)COC(=O)c2ccc3c(c2)OCO3)c(OC)c1	-204	-5	-37	-26	-11	-11	.
C=CC(=O)N1c2ccccc2Sc2ccc(NC(=O)OCC)cc21	95*	80*	30	15	38	-20	-116
CCOc1cc2c(cc1O)C(=NO)CC1C2CCC2(C)C(O)CCC12 (configuration not stated)	1	52*	12	31	17	-28	75*
COc1ccccc1C(NC(C)=O)c1cc(Cl)c2cccnc2c1O (configuration not stated)	39	7	-8	15	-3	6	.
CCOc1cc(/C=N\NC(=O)c2ccc(NC(=O)C(C)(C)C)cc2)ccc1OC(=O)c1ccc(C)cc1	27	26	4	10	-57	-18	.
O=C1/C(=C/c2cccnc2)CCc2c1[nH]c1ccccc21	-127	70*	7	-200	62*	-14	84*
CCOC(=O)c1c(-c2ccc(C)cc2)csc1NC(=O)c1ccc(N2C(=O)CCC2=O)cc1	5	58*	1	10	4	-41	55*
COc1cc(Br)cc(/C=C/c2ccc3cccc(O)c3n2)c1O	2	-13	-31	-91	-3	9	.
Cc1nc2nc(N)nc(OCc3ccccc3)c2nc1C	15	0	-4	17	4	-8	.
Nc1cc2[nH]c(=O)c3ccccc3c2cc1Br	2	-71	-37	-27	-35	7	.
CCC(COC)Oc1cc(NCc2ccccc2)c2ncn(C(C)C)c2c1 (configuration not stated)	0	66*	30	12	33	-15	20
O=C(Nc1ccccc1N1CCN(C(=O)c2ccccc2)CC1)c1ccc([N+](=O)[O-])o1	42	-25	-11	-8	-27	-3	.
COc1ccc2nc(Nc3nc(CSc4nc5ccccc5[nH]4)cc(=O)[nH]3)nc(C)c2c1	98*	103*	58*	-17	91*	-46	101*
O=C(Nc1nc(=O)n(C(=O)c2cccc(C(F)(F)F)c2)s1)c1ccccc1	11	3	-2	11	20	13	.
COC(=O)N1C(=O)[C@](CC(C)C)(c2ccccc2)N1C(=O)OC	37	30	2	25	35	-5	.
Oc1c(C(c2ccccc2)N2CCCCC2)ccc2ccccc12 (configuration not stated)	20	68*	-15	11	15	-31	27
O=C(CCCOc1ccc(Cl)cc1Cl)n1nnc2ccccc21	17	-4	11	-12	3	-4	.
COc1cc(/C=C2\SC(=O)N(CCNC(=O)c3sc4cc(F)ccc4c3Cl)C2=O)cc(OC)c1OC	7	55*	-22	17	-15	-42	67*
O=C(CSc1ncnc2nc[nH]c12)c1ccc([N+](=O)[O-])cc1	8	0	3	12	-4	0	.
COc1ccc(-c2csc3ncnc(NCCN4CCOCC4)c23)cc1	30	56*	43	33	45	-17	82*
O=C(N/N=C/c1ccc(O)cc1O)c1ccncc1	33	8	-4	6	-14	-8	.
SMILES	Peg3 promoter	CF NFkB inh	TROY signal inh	HIF-2a block	TWEAK-Fn14 inh	KKLEB tox	CF NFkB inh conf
CC1(C)O[C@@H]2C[C@H]3[C@@H]4C[C@H](F)C5=CC(=O)C=C[C@]5(C)[C@H]4[C@@H](O)C[C@]3(C)[C@]2(C(=O)CO)O1	4	68*	25	25	-28	17	19
S=C(Nc1ccccc1)c1nc2ccccc2s1	-257	-3	-53	-227	-11	-14	.
C=CCn1c(Oc2cc(C)ccc2C)nc2c1c(=O)n(C)c(=O)n2C	-2	27	5	19	24	-14	.
CS(=O)(=O)Nc1ccc(-c2cnc3cccnn23)cc1	-5	60*	24	-29	65*	-1	71*
COc1ccc(N2C(=O)C(C)(C)C2c2c(O)ccc3ccccc23)cc1 (configuration not stated)	33	12	25	19	15	-7	.
Cc1c(Nc2scc(-c3ccccc3)[n+]2-c2ccccc2)c(=O)n(-c2ccccc2)n1C	23	13	-28	-4	-5	10	.
CCCCC(=O)NC(c1ccco1)c1cc(Cl)c2cccnc2c1O (configuration not stated)	49	21	21	35	26	-12	.
Cc1cc(C(=O)c2ccccc2)c(NC(=O)CN2CCOCC2)s1	8	1	-7	20	9	2	.
COc1ccccc1N1CCN(C(=O)c2ccc3c(Cl)c4c(nc3c2)CCCC4)CC1	27	53*	1	-5	-22	-12	-95
COc1ccc(N2CCN(C(=O)CSc3nnc(NC(=O)C4CC4)s3)CC2)cc1	18	4	7	15	10	3	.
CCOC(=O)C1(C(=O)OCC)COC(=O)C1CN1Cc2cc3ccccc3nc2C1 (configuration not stated)	17	69*	9	24	46	-2	74*
O=C1C2C3C=CC(C4CC34)C2C(=O)N1CCCCN1CCN(c2ccc(F)cc2)CC1 (configuration not stated)	-1	-1	5	13	-26	0	.
Cc1onc(-c2c(F)cccc2Cl)c1C(=O)Nc1ccc(S(=O)(=O)N2CCOCC2)cc1	11	-7	7	11	4	-6	.
Cc1nn(-c2ccccc2)c(C)c1NC(=O)COc1ccccc1C#N	1	4	-6	-10	-9	-3	.
COc1ccc2c(c1OC)C(=O)N1c3ccccc3C(=O)N(c3ccccc3)C21 (configuration not stated)	44	68*	23	-10	17	-4	97*
